Screening data deposited in PubChem by National Center for Advancing Translational Sciences (NCATS).
Shown are actives, neighbours in structure and some others; about 19% of the full set was active somewhere.
IL1B secr inh = blocks inflammasome-driven IL-1 beta release; activity change, % at 57.5 µM; 4.7% of 360,000 active; THP-1 LPS/ATP IL-1B secretion, AlphaLISA, 16 h; hits give low values; AID 743279; in the data active means activity change below about -50%; inconclusive means mostly about -30% to -49%
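Secreted IL-1B measured by AlphaLISA bead assay after 16 h compound exposure of THP-1 cells; compounds (final up to 57.5 uM) added 1 h before LPS (250 ng/mL) and ATP (1.25 mM) stimulation; lower signal means less secretion.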
DT40 TDP1 no CPT = qHTS for Inhibitors of human tyrosyl-DNA phosphodiesterase 1 (TDP1): qHTS in cells in absence of CPT. Potency, µM (top dose mostly 46.2 µM), without a hit: at the highest dose activity change, negative = growth inhibition, usual class: inhibitors. DT40 Tdp1-/- hTDP1 cells, no CPT, ATP luminescence, 48 h. 15% of 420,000 active; further: potency means the concentration at half of the fitted maximal effect; nearly all actives have a fitted effect of over 55% in size
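Readout: luminescence from CellTiter-Glo after 30 min in the dark at RT. Cells: DT40 Tdp1-/- with stable hTDP1, 400/well. Exposure: compounds alone, ≥48 hr, 37 °C.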
TDP1 cell CPT = growth inhibition of DT40 Tdp1-/-;hTDP1 cells with camptothecin (screen for TDP1 inhibitors); 12% of 420,000 active; AID 686979; Potency, µM (doses to about 46.2 µM), without a hit: top-dose activity change, negative = growth inhibition, most hits filed as inhibitors; chicken DT40 Tdp1-/-;hTDP1 cells + 20 nM CPT, ATP luminescence, 48 h; further: potency means the concentration at half of the fitted maximal effect; nearly all actives have a fitted effect of over 55% in size
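Cell growth measured by CellTiter-Glo luminescence after a minimum 48 h, 37 C compound exposure with 20 nM CPT in Tdp1-knockout DT40 cells stably expressing hTDP1, seeded 400/well; qHTS titration format.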
Giardia kill = Giardia lamblia killing; Giardia lamblia trophozoite viability; activity change, % at 7.66 µM, hits read low; 0.15% of 340,000 active; in the data active means activity change below about -80%; inconclusive means between about -30% and that limit;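 further: parasites exposed to compound for two days anaerobically before the ATP read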
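Compounds were tested on trophozoites seeded at 100 cells/well and held 48 hrs at 37 deg C anaerobically. An ATP-based luminescent kit measured the remaining live cells.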
TDP1 block = blocks human tyrosyl-DNA phosphodiesterase 1. Q9NUW8. Potency, µM (highest dose often 130 µM), for the others: at the highest dose activity change, negative = inhibition, actives largely listed as inhibitors. recombinant TDP1, AlphaScreen DNA substrate cleavage. 0.28% of 350,000 active; further: potency means the concentration at half of the fitted maximal effect; nearly all actives have a fitted effect of over 40% in size
Target sequence (Q9NUW8 whole entry, looked up): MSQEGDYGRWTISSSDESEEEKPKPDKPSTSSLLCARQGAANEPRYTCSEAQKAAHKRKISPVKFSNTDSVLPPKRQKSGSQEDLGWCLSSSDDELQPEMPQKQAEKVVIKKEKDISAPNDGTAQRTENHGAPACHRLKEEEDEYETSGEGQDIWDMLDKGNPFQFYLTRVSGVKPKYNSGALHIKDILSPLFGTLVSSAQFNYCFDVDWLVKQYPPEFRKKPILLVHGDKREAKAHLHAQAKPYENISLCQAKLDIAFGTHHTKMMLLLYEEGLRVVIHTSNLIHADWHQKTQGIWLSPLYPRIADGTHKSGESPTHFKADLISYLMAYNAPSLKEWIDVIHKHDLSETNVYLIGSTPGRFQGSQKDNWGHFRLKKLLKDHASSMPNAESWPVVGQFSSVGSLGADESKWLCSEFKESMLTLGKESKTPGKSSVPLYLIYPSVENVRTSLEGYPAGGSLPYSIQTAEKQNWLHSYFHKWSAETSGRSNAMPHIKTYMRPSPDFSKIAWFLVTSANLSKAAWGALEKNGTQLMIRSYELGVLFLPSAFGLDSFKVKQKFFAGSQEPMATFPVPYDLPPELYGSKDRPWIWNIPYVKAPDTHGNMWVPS
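E. coli-derived human Tdp1, 1 nM final. Cpd preinc 15 min RT; substrate 15 nM final, 5 min RT; AS bead mix 10 ug/ml final, 10 min RT. Signal loss = tyrosine-FITC cleavage. No-enzyme wells = max signal.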
ELG1 repair inh = inhibitors of ELG1-dependent DNA repair in HEK293T cells; HEK293T ELG1-luciferase reporter, luminescence, 16 h; DNA damage induced by 5-fluorouridine; Potency, µM (series often up to 46.1 µM), without a hit: at the top dose activity change, negative = inhibition, hits mostly inhibitors; 2.3% of 330,000 active; further: potency means the concentration at half of the fitted maximal effect; nearly all actives have a fitted effect of over 55% in size
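Quantitative HTS, concentration-response format. 2,000 cells/well co-treated with 5-fluorouridine and compound, 16 hr in 5% CO2 at 37 °C; ONE-Glo luminescence read after 30 min.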
The depositor's hits bear a star; ? = inconclusive; . = no result shown; [ ] = dose if it differs, or a comment. Unless noted, the call rests on the fitted dose curve; in most records, active means well fitted curve in the direction sought with a large enough effect; inconclusive means small, poorly fitted or top-dose-only effect, or another doubt; inactive means no such curve, though single readings can be large; an effect the other way counts as inactive or inconclusive. On the % scale 0 is the no-effect control and ±100 the full control effect.

SMILES	IL1B secr inh	DT40 TDP1 no CPT	TDP1 cell CPT	Giardia kill	TDP1 block	ELG1 repair inh
Cc1c(C(=O)N2CCCCC2)c(S(=O)(=O)NCc2ccccc2Cl)c(C)n1C	0	?	23µM*	9	9%	-3%
CS(=O)(=O)N1CCc2cc(-c3csc(NCC4CCCO4)n3)ccc21 (stereo not given)	-68*	-27%	-25%	-6	4%	-20%
CCOc1ccc(CNC(=O)c2cc3ccccn3n2)cc1	.	-14%	-28%	.	5%	.
C[C@@H](C[N+](C)(C)C)OC(N)=O	.	.	.	.	-4%[21 µM]	.
COc1ccc(-c2nnc(SCC(=O)NCc3cccs3)n2CC(C)C)cc1	-19	-22%	?	-19	2%	-6%
Cc1cccc(NS(=O)(=O)c2c(C)nc3sccn3c2=O)c1C	.	-23%	-6%	.	-3%	.
Cc1ccc(S(=O)(=O)N2CCN(C(=O)c3cc(C4CC4)nn3-c3ccccc3)CC2)cc1	19	?	?	.	.	.
Cc1ccc(S(=O)(=O)c2nc(S(=O)(=O)c3ccccc3)sc2N2CCN(CCO)CC2)cc1	-68*	?	?	-3	3%	-21%
Nc1ccc(Cl)c[n+]1Cc1cccc2cccnc12	9	?	-23%	-7	-2%	-16%
Clc1ccc2c(NCc3ccccn3)ccnc2c1	13	-13%	?	27	.	-15%
CCOC(=O)C1=C[C@@H](CC)N(S(=O)(=O)c2ccc(C)cc2)[C@H]1c1cccc(Cl)c1	2	21µM*	?	.	.	.
O=C(NCCN1CCC(n2c(=O)[nH]c3ccccc32)CC1)c1cccnc1Cl	?	-28%	?	.	.	.
c1ccc2c(c1)CCN(c1nc3cc4c(cc3s1)OCCO4)C2	-58*	?	10µM*	?	9%	?
O=C(CSc1ccc(Cl)cc1)N/N=C/c1ccc([N+](=O)[O-])o1	-29	?	16µM*	-95*	.	6%
O=C(NN=C1CCCC1)c1ccccc1[N+](=O)[O-]	11	5%	57%	7	40µM*	-11%
CN1C[C@@H]2C[C@@H](C3=Cc4cc(Cl)ccc4OC3)N3CCC[C@@]23C1=O	?	-16%	-8%	1	6%	9%
COC(=O)c1ccccc1NC(=S)NC(NC(=O)c1ccccc1[N+](=O)[O-])C(Cl)(Cl)Cl (stereo not given)	40	-15%	0%	-4	6%	2%
Cc1ccc(NC(=O)c2sc3nc(-c4cc5ccccc5oc4=O)[nH]c(=O)c3c2C)c(C)c1	.	-28%	-12%	.	-5%	.
Cc1ccc(NC(=S)N2CCC(c3nc4ccccc4s3)CC2)cc1	-50*	?	?	0	3%	?
Cc1ccc(NC(=O)c2ccc([N+](=O)[O-])o2)c(C)c1	-68*	?	23µM*	-90*	8%	-11%
CCCCn1c(NCc2ccc(OC)cc2O)nc2ccccc21	-18	10µM*	15µM*	.	5%[2.28 µM]	.
O=C(Nc1ccc2c(c1)OCCO2)C(c1ccnc2ccccc12)N1CCC(Cc2ccccc2)CC1 (stereo not given)	3	18µM*	?	.	.	.
Cc1ccccc1C(=O)N1CCN(c2ccc(NC(=O)c3ccc4c(c3)OCCO4)cc2)CC1	?	23µM*	?	5	6%	?
COc1cccc(CN2CCNC(=O)C2CC(=O)NCCc2nc(C)c(C)s2)c1OC (stereo not given)	-4	-4%	-5%	23	6%	-12%
O=S(=O)(CCNCc1ccccc1)NC1CCCCC1	8	-3%	?	17	.	.
SMILES	IL1B secr inh	DT40 TDP1 no CPT	TDP1 cell CPT	Giardia kill	TDP1 block	ELG1 repair inh
CCOc1ccc(CNC(=O)CN2C(=O)CSc3c2c(C)nn3-c2ccccc2)cc1	.	-14%	-1%	.	5%	.
CC(C)(C)c1ccc(OCCC(=O)OCC(=O)Nc2cccnc2Cl)cc1	-10	16µM*	?	5	.	18%
CCN1CCCc2cc(CN(CCN3CCOCC3)C(=S)Nc3ccc(OC)c(OC)c3)ccc21	26	19%	-3%	?	8%	10%
Cn1c(=O)c2cc(NC(=O)NCc3ccccc3)ccc2n1C/C=C/c1ccccc1	0	7.3µM*	7.3µM*	.	.	.
COc1cccc(CNC(=O)Cn2c(=O)ccc3cc(S(=O)(=O)N4CCCC4)ccc32)c1	.	-23%	-22%	.	2%	.
COc1cc2nc(N3CCN(C)CC3)nc(NC3CCN(C)CC3)c2cc1OC	.	11µM*	8.9µM*	.	.	.
O=C(CN(Cc1ccccc1)S(=O)(=O)c1ccc(F)cc1)NCc1ccccn1	-7	-12%	-16%	-14	.	2%
O=C(NCCc1ccccn1)c1cc2ccccc2o1	54	4%	-21%	-21	0%	?
COc1cccc(CNC(=O)[C@@H]2CCCN2C(=O)[C@H]2CCCCN2)c1	49	-12%	-8%	.	.	.
S=c1nc[nH]c2c1sc1nc(N3CCOCC3)c3c(c12)CCCC3	-7	23µM*	?	29	3%	10%
COc1cc(F)c(S(=O)(=O)Nc2c(C)n(C)n(-c3ccccc3)c2=O)cc1OC	.	-9%	6%	.	5%	.
N=C1C(c2ccccc2)=C(O)CN1c1cccc(O)c1	10	-6%	-4%	6	3%	-11%
CC(OC(=O)C1CCCC1)C(=O)Nc1ncc(Cl)cc1Cl (stereo not given)	-17	13%	0%	-4	1%	-5%
CCOc1ccc(C(=O)NCCC(=O)N2CCC3(CC2)NCCc2[nH]cnc23)cc1OCC	-1	14%	1%	-7	1%	?
